Experimental data published in the supplement of paper PMC12669032.
A number with no mark means an inactive call.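 How the source made its calls: active = AUC reduced over 20% with Padj below 0.05 in at least 2 of 3 replicates; inactive = otherwise.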

Assays:
Assay in all cases: growth AUC relative to DMSO control (median of replicates) (fraction); higher = more growth (less inhibition), active = hit call of the paper
Conditions in all cases: 20 µM; 24 h
Akkermansia muciniphila = test system: Akkermansia muciniphila
Procedure, shortened: (§1)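 OD600 was recorded every hour for 24 h in anaerobic monocultures of gut bacteria kept at 37 °C in mGAM, seeded at OD600 0.05 and given 20 µM compound in 1% DMSO. The area under each growth curve was scaled to the plate median of solvent-only wells, or to row and column medians for the industrial chemical plate. Before this step, the minimum OD was set to 0. Reported values are medians of three biological replicates run on separate days.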

Bacteroides caccae = test system: Bacteroides caccae
Procedure, shortened: as §1

Bacteroides clarus = test system: Bacteroides clarus
Procedure, shortened: as §1

Bacteroides dorei = test system: Bacteroides dorei
Procedure, shortened: as §1

Bacteroides stercoris = test system: Bacteroides stercoris
Procedure, shortened: as §1

[1] = test system: Bacteroides thetaiotaomicron
Procedure, shortened: as §1

Bacteroides uniformis = test system: Bacteroides uniformis
Procedure, shortened: as §1

[2] = test system: Bifidobacterium longum subsp. longum
Procedure, shortened: as §1

Clostridium difficile = test system: Clostridium difficile
Procedure, shortened: as §1

Collinsella aerofaciens = test system: Collinsella aerofaciens
Procedure, shortened: as §1

Coprococcus comes = test system: Coprococcus comes
Procedure, shortened: as §1

Escherichia coli ED1a = test system: Escherichia coli ED1a
Procedure, shortened: as §1

Escherichia coli IAI1 = test system: Escherichia coli IAI1
Procedure, shortened: as §1

Eubacterium rectale = test system: Eubacterium rectale
Procedure, shortened: as §1

[3] = test system: Fusobacterium nucleatum subsp. animalis
Procedure, shortened: as §1

Lactobacillus gasseri = test system: Lactobacillus gasseri
Procedure, shortened: as §1

Lactobacillus paracasei = test system: Lactobacillus paracasei
Procedure, shortened: as §1

Odoribacter splanchnicus = test system: Odoribacter splanchnicus
Procedure, shortened: as §1

[4] = test system: Parabacteroides distasonis
Procedure, shortened: as §1

Parabacteroides merdae = test system: Parabacteroides merdae
Procedure, shortened: as §1

SMILES	growth AUC (Akkermansia muciniphila)	growth AUC (Bacteroides caccae)	growth AUC (Bacteroides clarus)	growth AUC (Bacteroides dorei)	growth AUC (Bacteroides stercoris)	growth AUC [1]	growth AUC (Bacteroides uniformis)	growth AUC [2]	growth AUC (Clostridium difficile)	growth AUC (Collinsella aerofaciens)	growth AUC (Coprococcus comes)	growth AUC (Escherichia coli ED1a)	growth AUC (Escherichia coli IAI1)	growth AUC (Eubacterium rectale)	growth AUC [3]	growth AUC (Lactobacillus gasseri)	growth AUC (Lactobacillus paracasei)	growth AUC (Odoribacter splanchnicus)	growth AUC [4]	growth AUC (Parabacteroides merdae)
O=C(NCCc1ncc(C(F)(F)F)cc1Cl)c1ccccc1C(F)(F)F	0.849	0.978	1.01	1	0.951	0.973	0.987	0.974	0.996	1	1	1.01	0.988	0.964	0.875	0.999	1.01	0.985	0.96	0.996
Nc1ccc(Cl)cc1	1.01	1.03	1.02	1	1.03	1.05	1.02	1.04	1	0.972	1.03	1.02	1	1.05	1.08	0.939	0.955	1.1	1.05	1.02
Cc1cc(C)c(C2=C(OC(=O)CC(C)(C)C)C3(CCCC3)OC2=O)c(C)c1	1.2	0.977	1	0.988	1.23	1.05	0.958	1.05	0.98	1.02	0.974	1.02	1.03	1.04	1.09	0.918	1.14	0.978	0.772 (active)	1.04
CC(C)C(C(=O)OC(C#N)c1cccc(Oc2ccccc2)c1)c1ccc(OC(F)F)cc1 (stereo not given)	0.959	0.981	0.956	1.02	1.08	0.987	1.01	0.965	1.01	1.01	1.02	0.998	0.979	0.848	0.968	1.01	1.02	1.07	0.983	0.971
COC(=O)c1ccccc1S(=O)(=O)NC(=O)Nc1nc(C)cc(C)n1	1.07	0.962	0.988	0.968	0.859	0.979	1.02	1.1	1	0.949	1	0.993	0.985	1.07	1	0.94	0.948	1.07	1.04	0.987
O=C1C=C(N(Cc2ccc(Cl)nc2)CC(F)F)CO1	0.98	0.991	0.991	0.977	1.25	1.01	0.997	1.01	0.978	0.994	1.02	0.971	0.994	0.959	1.05	1	0.869	1.01	0.999	1.01
O=C(NC(=O)c1c(F)cccc1F)Nc1cc(Cl)c(OC(F)(F)C(F)F)c(Cl)c1	1.17	1	0.954	0.967	1.05	0.998	0.956	0.999	0.967	0.994	0.96	0.965	0.982	0.892	0.877	0.986	0.62	0.983	0.994	0.992
CCNS(=O)(=O)C(F)(F)C(F)(F)C(F)(F)C(F)(F)C(F)(F)C(F)(F)C(F)(F)C(F)(F)F	0.945	0.986	0.906	1.02	0.896	0.993	0.966	0.905	1.04	1.13	0.995	0.987	0.99	0.975	0.968	1.05	0.891	0.978	1.01	0.947
CC1(C)CON(Cc2ccccc2Cl)C1=O	1.11	0.927	1.01	0.917	0.996	0.98	0.949	0.938	0.977	0.947	1.01	0.965	1.02	1.12	1.05	0.837	1.05	0.899	0.838	0.985
CCOP(=S)(OCC)SCn1nnc2ccccc2c1=O	0.989	0.969	0.993	1.01	1.1	0.908	0.913	1.04	1.02	1.03	1.01	1.01	1.03	1.02	1.09	1.01	1.05	0.926	0.707 (active)	0.946
ClC1=C(Cl)[C@]2(Cl)C3CC=CC3[C@@]1(Cl)C2(Cl)Cl (stereo not given in full)	0.898	1.03	0.999	0.992	0.973	0.981	0.971	0.994	0.997	0.965	0.942	0.99	1.01	0.951	0.846	0.989	1.03	0.987	1.04	0.984
OCC(O)CCl (stereo not given)	1.01	1.01	0.998	1.01	1.02	0.984	1	0.965	1.01	1.01	0.999	0.947	1	1	0.987	0.993	0.978	1.01	1.02	0.991
COc1nc(NC(C)C)nc(NC(C)C)n1	1.01	1.04	0.993	0.994	0.979	1.02	1.02	1.02	0.98	0.995	1.01	1.01	1.02	0.97	0.885	0.984	1.01	1.03	1.03	1.02
COC(=O)COc1ccc(Cl)cc1Cl	0.95	0.944	0.983	0.969	0.853	1.01	1.04	0.914	1	0.925	0.98	0.968	0.968	1.21	0.946	0.915	1.04	1.14	0.931	0.964
CC(C)N(C(=O)SCC(Cl)=C(Cl)Cl)C(C)C	1.26	1	1.02	0.955	0.955	0.999	0.989	1.01	0.994	0.953	0.981	0.977	0.977	1.08	1.01	0.948	1	0.944	0.872	0.947
